From PubChem BioAssay (Tox21)
“And” between values parts separate entries of the source, which are not always exact repeats. Equal values may be shown once. Results filed as inconclusive are left out. A structure can be active in one record and inactive in another. The source made the active and inactive calls. Unless noted, the call rests on the fitted dose curve; in most records, active means well fitted curve in the direction sought with a large enough effect in the repeat runs; inconclusive means weak or mixed curves; inactive means no such curve, though single readings can be large; an effect the other way counts as inactive or inconclusive.

How the values were obtained:
[1] = qHTS assay for small molecules that induce genotoxicity in human embryonic kidney cells expressing luciferase-tagged ATAD5 (AID 651632); further: nearly all actives have a fitted effect of over 15% in size
Method in brief: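 HEK293T cells carrying a luciferase reporter tagged to ATAD5 were exposed to compound or DMSO vehicle for 16 hr at 37C, 5% CO2. Amplite was added, and after 30 min at room temperature luciferase activity was read as a marker of ATAD5 induction.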

[2] = qHTS assay for small molecule agonists of the p53 signaling pathway - cell viability (AID 651633; calls by dose curve; further: nearly all actives have a fitted effect of over 30% in size; further: potency means the concentration at half of the fitted maximal effect)
Method in brief: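 p53RE-bla cells were treated with compound for 16 hours at 37 C. Cytotoxicity was then measured as CellTiter-Glo luminescence after 30 min at room temperature.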

[3] = qHTS assay for small molecules that induce genotoxicity in human embryonic kidney cells expressing luciferase-tagged ATAD5 - cell viability (AID 651634; calls by dose curve; further: nearly all actives have a fitted effect of over 25% in size; further: potency means the concentration at half of the fitted maximal effect)
Method in brief: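 HEK293T cells expressing luciferase-tagged ATAD5 were exposed to compound or DMSO for 15.5 hr at 37C, 5% CO2. Viability was then read as live-cell protease activity by CellTiter-Fluor fluorescence after 30 min at 37C.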

[4] = qHTS assay for small molecule disruptors of the mitochondrial membrane potential - cell viability (AID 720634; calls by dose curve; further: nearly all actives have a fitted effect of over 20% in size; further: potency means the concentration at half of the fitted maximal effect)
Method in brief: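 HepG2 cells seeded overnight at 37 C, then exposed to compound or DMSO for 1 hr at 37 C, 5% CO2. m-MPI dye added, then CellTiter-Glo for 30 min at room temperature; viability read as ATP luminescence.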

[5] = qHTS assay for small molecule disruptors of the mitochondrial membrane potential (AID 720635); further: potency means the concentration at half of the fitted maximal effect
Method in brief: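 HepG2 cells exposed to compound 1 hr at 37C, then Mito-MPS dye 30 min. Ratio read of aggregate (540/590 nm) versus monomer (490/535 nm) fluorescence.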

[6] = qHTS assay to test for compound auto fluorescence at 590 nm (red) in HepG2 cells (AID 720674)
Method in brief: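 Fluorescence at 590 nm emission following 540 nm excitation was recorded from HepG2 wells one hour after compound transfer, with DMSO-only wells as vehicle and Rose Bengal sodium equivalency as the scale.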

[7] = qHTS assay to test for compound auto fluorescence at 535 nm (green) in HepG2 cells (AID 720675)
[8] = qHTS assay to test for compound auto fluorescence at 590 nm (red) in HEK293 cells (AID 720679)
Method in brief: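 Red channel, Ex/Em 540/590nm; signal expressed as equivalency to Rose Bengal sodium. HEK293, 2,000 cells/well, 10% dialyzed FBS; 23 nL compound pinned after 4-5 hr attachment; overnight 37C/5% CO2 before reading.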

[9] = qHTS assay to test for compound auto fluorescence at 535 nm (green) in HEK293 cells (AID 720680)
[10] = qHTS assay to test for compound auto fluorescence at 460 nm (blue) in HEK293 cell free culture (AID 720681)
Method in brief: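 Compounds were added to cell-free DMEM with 10% FBS and fluorescence read directly. The blue channel used 405 nm excitation and 460 nm emission, with triamterene as the reference fluorophore.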

[11] = qHTS assay to test for compound auto fluorescence at 535 nm (green) in HEK293 cell free culture (AID 720682)
Method in brief: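 Measurement is a direct plate read of green fluorescence (485 nm in, 535 nm out) after compound addition to serum-supplemented DMEM lacking cells, with fluorescein used to express intensities.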

[12] = qHTS assay to test for compound auto fluorescence at 590 nm (red) in HepG2 cell free culture (AID 720684)
Method in brief: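 Compounds are added to culture medium (MEM, 10% FBS) lacking cells, then fluorescence is read at excitation 540 nm, emission 590 nm, with Rose Bengal sodium as the equivalency standard.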

[13] = qHTS assay to test for compound auto fluorescence at 535 nm (green) in HepG2 cell free culture (AID 720686)
[14] = qHTS assay to test for compound auto fluorescence at 460 nm (blue) in HepG2 cells (AID 720687)
Method in brief: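 HepG2 cells in MEM with 10% FBS, attached overnight at 37 C, were exposed to compound or DMSO for 1 hr at 37 C, 5% CO2. Blue fluorescence was read at 405/460 nm, with triamterene as reference fluorophore.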

[15] = target: Glucocorticoid receptor (Homo sapiens) (UniProt P04150); assay: qHTS assay to identify small molecule agonists of the glucocorticoid receptor (GR) signaling pathway (AID 720691; active means well fitted activation curve with a large enough effect in the signal ratio in the repeat runs, not every such curve was filed as active; the % refers to the signal ratio)
Chain of Glucocorticoid receptor (Homo sapiens) (P04150 whole entry, looked up): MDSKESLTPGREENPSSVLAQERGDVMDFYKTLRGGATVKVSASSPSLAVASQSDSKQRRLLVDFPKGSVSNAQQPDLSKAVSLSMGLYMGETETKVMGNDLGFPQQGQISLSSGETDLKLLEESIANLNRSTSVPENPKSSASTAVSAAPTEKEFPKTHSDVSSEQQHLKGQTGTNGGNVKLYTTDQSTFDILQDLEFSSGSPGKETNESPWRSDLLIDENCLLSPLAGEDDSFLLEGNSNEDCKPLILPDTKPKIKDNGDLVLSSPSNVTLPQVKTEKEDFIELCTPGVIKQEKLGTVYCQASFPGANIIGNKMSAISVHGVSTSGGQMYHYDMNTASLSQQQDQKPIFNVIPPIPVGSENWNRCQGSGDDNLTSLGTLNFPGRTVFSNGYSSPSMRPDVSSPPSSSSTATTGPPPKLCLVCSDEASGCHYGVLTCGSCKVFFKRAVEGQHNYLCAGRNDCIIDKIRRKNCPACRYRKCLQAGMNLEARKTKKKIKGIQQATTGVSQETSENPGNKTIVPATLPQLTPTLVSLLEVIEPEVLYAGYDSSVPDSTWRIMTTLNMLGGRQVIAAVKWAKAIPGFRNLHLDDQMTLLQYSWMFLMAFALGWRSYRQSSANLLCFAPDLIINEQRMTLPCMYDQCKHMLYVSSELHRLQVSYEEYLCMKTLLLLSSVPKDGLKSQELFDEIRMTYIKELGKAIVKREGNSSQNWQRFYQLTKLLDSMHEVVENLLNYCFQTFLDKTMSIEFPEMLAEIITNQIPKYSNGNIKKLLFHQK
Method in brief: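 GR-bla HeLa cells (beta-lactamase reporter under glucocorticoid response element) were plated 4 h at 37 C/5% CO2, given compounds in DMSO, and incubated 18 h at 37 C. LiveBLAzer B/G FRET substrate was added for 2 h at room temperature, then fluorescence intensity read.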

[16] = qHTS assay for small molecule agonists of the p53 signaling pathway (AID 651631; calls by dose curve; further: nearly all actives have a fitted effect of over 15% in size; further: potency means the concentration at half of the fitted maximal effect)
Method in brief: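 Quantitative high-throughput format: 4,000 p53RE-bla HCT-116 cells/well, 5 h pre-incubation, 16 h compound exposure at 37 °C, 2 h room-temperature substrate step, fluorescence intensity measured.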

[17] = qHTS assay to test for compound auto fluorescence at 460 nm (blue) in HEK293 cells (AID 720678)
Method in brief: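 Blue read-out at excitation 405 nm and emission 460 nm follows overnight compound exposure of HEK293 cells at 37C in 5% CO2. Activity is given as auto fluorescence equivalency to triamterene.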

[18] = qHTS assay to test for compound auto fluorescence at 590 nm (red) in HEK293 cell free culture (AID 720683)
Method in brief: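 Cell-free wells of DMEM with 10% FBS received compound, and intrinsic fluorescence was read at excitation/emission 540/590 nm. Values expressed as equivalence to Rose Bengal sodium.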

[19] = qHTS assay to test for compound auto fluorescence at 460 nm (blue) in HepG2 cell free culture (AID 720685)
Method in brief: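 Compound (23 nL) or DMSO pinned into cell-free MEM with 10% FBS; blue fluorescence read at 405/460 nm excitation/emission, expressed as auto-fluorescence equivalency to triamterene.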

[20] = target: Glucocorticoid receptor (Homo sapiens) (UniProt P04150); assay: qHTS assay to identify small molecule antagonists of the glucocorticoid receptor (GR) signaling pathway (AID 720692; active means well fitted inhibition curve with a large enough effect in the signal ratio in the repeat runs, not every such curve was filed as active; the % refers to the signal ratio)
Method in brief: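 GR-bla HeLa cells (beta-lactamase reporter under glucocorticoid response element) were pre-plated 4 h at 37 C, treated with compounds plus 5 nM dexamethasone (final) for 18 h, then read by LiveBLAzer B/G FRET fluorescence after 2 h.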

Measured: Potency

COC(=O)c1ccccc1OC
not listed: [16] | [17] | [18] | [19] | [20]
inactive: all other assays above

O=[N+]([O-])c1cccc(C(F)(F)F)c1
not listed: [1] | [5] | [7]
inactive: all other assays above

O=C(O)c1ccc2cc(C(=O)O)ccc2c1
not listed: [16]
inactive: all other assays above

Cc1cc(C)c(/C=C2\C(=O)Nc3ccccc32)[nH]1
active: [2] 2.66 µM | [5] 10.6 µM
not listed: [13] | [15] | [16] | [20]
inactive: all other assays above

Cc1ccc(C(C)C)cc2c(C)ccc1-2
not listed: [12] | [13] | [16]
inactive: all other assays above

[Cl][Pt-2]([Cl])([Cl])[Cl]
not listed: [1] | [2] | [5] | [7] | [12] | [17] | [20]
inactive: all other assays above

COc1c(C)c2c(c(O)c1C/C=C(\C)CCC(=O)OCCN1CCOCC1)C(=O)OC2
active: [16] 0.106 µM
not listed: [1] | [2] | [18] | [20]
inactive: all other assays above

Sc1nc2ccccc2s1
not listed: [1] | [2] | [5]
inactive: all other assays above

CC(C)NC[C@@H](O)COc1ccc(CC(N)=O)cc1
not listed: [15] | [16] | [20]
inactive: all other assays above

C#CC1(O)CC[C@H]2[C@@H]3CCC4=CCCC[C@@H]4[C@H]3CC[C@@]21C (some centres not stated)
active: [5] 9.02 µM and 17.2 µM
inactive and 68.6 µM (active): [2]
not listed: [7] | [16] | [20]
inactive: all other assays above

O=c1[nH]c2ccccc2n1CCCN1CCN(C(c2ccccc2)c2ccccc2)CC1
not listed: [1] | [3] | [5] | [12] | [13] | [18] | [20]
inactive: all other assays above

CCCC(=O)OC(C)(C)Cc1ccccc1
not listed: [1] | [5] | [19]
inactive: all other assays above

CCCCCCCCCCCC(=O)OCC(C)OC(=O)CCCCC(=O)O (configuration not stated)
not listed: [7] | [16] | [20]
inactive: all other assays above

CCCCCCCCCCCCCCCC[N+](C)(C)CC
active: [2] 26.6 µM and 61.3 µM | [3] 29.8 µM and 24.4 µM | [4] 61.3 µM | [5] 6.68 µM and 27.4 µM
not listed: [15] | [16] | [20]
inactive: all other assays above

CCn1c2ccccc2c2cc([N+](=O)[O-])ccc21
active: [4] 30.6 µM | [5] 30.6 µM
not listed: [7] | [15] | [16] | [20]
inactive: all other assays above

Nc1nc(N)nc(-c2cc(Cl)ccc2Cl)n1
not listed: [13] | [16]
inactive: all other assays above
